Laboratory results published in PubChem BioAssay (NCI).
Several values for one entry are separate records, joined by “and”; a condition that tells them apart may be missing. Identical values can stand only once. Compounds without any hit were thinned out: in the full panel of roughly 83,000, 20% have a hit.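 Percent growth is the endpoint: 0 to 100 indicates growth inhibition (40 means 60% inhibition), 0 means no net growth, and negative values indicate cell death.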 Activity calls are given as the source filed them. The calls were made as follows: active = growth percent below 10; inactive = the rest.

Columns and labels:
Test in all cases: NCI-60 one-dose screen, 48 h (100 = growth as untreated, 0 = no growth, -100 = all killed)
Conditions in all cases: 10 µM unless noted
SR leukemia = test system: SR leukemia
RPMI-8226 leukemia = test system: RPMI-8226 leukemia
OVCAR-8 ovarian = test system: OVCAR-8 ovarian
OVCAR-5 ovarian = test system: OVCAR-5 ovarian
OVCAR-4 ovarian = test system: OVCAR-4 ovarian
SK-OV-3 ovarian = test system: SK-OV-3 ovarian
IGROV1 ovarian = test system: IGROV1 ovarian
OVCAR-3 ovarian = test system: OVCAR-3 ovarian
HS 578T breast = test system: HS 578T breast
NCI/ADR-RES ovarian = test system: NCI/ADR-RES ovarian
T-47D breast = test system: T-47D breast
BT-549 breast = test system: BT-549 breast
MDA-MB-435 melanoma = test system: MDA-MB-435 melanoma
SW-620 colon = test system: SW-620 colon
MCF7 breast = test system: MCF7 breast
HCT-116 colon = test system: HCT-116 colon
HCC-2998 colon = test system: HCC-2998 colon
KM12 colon = test system: KM12 colon

Compound	growth (SR leukemia)	growth (RPMI-8226 leukemia)	growth (OVCAR-8 ovarian)	growth (OVCAR-5 ovarian)	growth (OVCAR-4 ovarian)	growth (SK-OV-3 ovarian)	growth (IGROV1 ovarian)	growth (OVCAR-3 ovarian)	growth (HS 578T breast)	growth (NCI/ADR-RES ovarian)	growth (T-47D breast)	growth (BT-549 breast)	growth (MDA-MB-435 melanoma)	growth (SW-620 colon)	growth (MCF7 breast)	growth (HCT-116 colon)	growth (HCC-2998 colon)	growth (KM12 colon)
Cc1ccc(S(=O)(=O)c2ccccc2)cc1	34.7% (inactive)	49% (inactive)	55.1% (inactive)	80.1% (inactive)	71.1% (inactive)	29.5% (inactive)	45.4% (inactive)	-38.9% (active)	35.2% (inactive)	21.1% (inactive)	49.7% (inactive)	36.6% (inactive)	-49.8% (active)	11.6% (inactive)	20.9% (inactive)	18.8% (inactive)	51.6% (inactive)	25.5% (inactive)
O=C1OC(c2ccccc2)=N/C1=C\c1ccccc1	108% (inactive)	102% (inactive)	100% (inactive)	105% (inactive)	113% (inactive)	97.2% (inactive)	99.1% (inactive)	111% (inactive)	97.4% (inactive)	99.7% (inactive)	96.4% (inactive)	96.3% (inactive)	109% (inactive)	101% (inactive)	98.4% (inactive)	102% (inactive)	96.6% (inactive)	108% (inactive)
CCCCOc1ccc(Nc2cc(Cl)ccc2C(=O)O)cn1	96.1% (inactive)	57.8% (inactive) and 93.2% (inactive)	111% (inactive) and 94.6% (inactive)	110% (inactive) and 101% (inactive)	92.4% (inactive)	108% (inactive)	42.5% (inactive) and 104% (inactive)	111% (inactive) and 106% (inactive)	95.3% (inactive) and 99.2% (inactive)	90.4% (inactive) and 97.4% (inactive)	92.6% (inactive) and 92.3% (inactive)	101% (inactive) and 100% (inactive)	105% (inactive) and 107% (inactive)	103% (inactive) and 101% (inactive)	99.5% (inactive) and 107% (inactive)	93.7% (inactive) and 92.4% (inactive)	95.4% (inactive)	118% (inactive) and 103% (inactive)
O=CN1CCCCC1	119% (inactive)	177% (inactive)	117% (inactive)	104% (inactive)	108% (inactive)	113% (inactive)	124% (inactive)	112% (inactive)	114% (inactive)	103% (inactive)	109% (inactive)	97.3% (inactive)	107% (inactive)	102% (inactive)	97.6% (inactive)	–	105% (inactive)	100% (inactive)
Nc1cc(N)c(N)cc1N	-7.21% (active)	89.7% (inactive)	63.3% (inactive)	-9.01% (active)	25.3% (inactive)	98.4% (inactive)	47.6% (inactive)	-55.1% (active)	67.7% (inactive)	59.6% (inactive)	81.7% (inactive)	85.4% (inactive)	-73.8% (active)	7.1% (active)	-49.2% (active)	–	101% (inactive)	80.1% (inactive)
CC(=O)Nc1ccc(S(N)(=O)=O)cc1	117% (inactive) and 105% (inactive)	95.6% (inactive) and 111% (inactive)	99.5% (inactive) and 97.6% (inactive)	106% (inactive) and 102% (inactive)	99.4% (inactive) and 105% (inactive)	95.4% (inactive) and 99.8% (inactive)	99.5% (inactive) and 97.1% (inactive)	110% (inactive) and 116% (inactive)	96.3% (inactive) and 113% (inactive)	102% (inactive) and 104% (inactive)	87.7% (inactive) and 100% (inactive)	104% (inactive)	97.4% (inactive) and 96.3% (inactive)	96.7% (inactive) and 104% (inactive)	91.8% (inactive) and 93.3% (inactive)	94.2% (inactive) and 93.6% (inactive)	108% (inactive)	109% (inactive) and 108% (inactive)
Cc1cc2ccccc2cn1	109% (inactive)	100% (inactive) and 114% (inactive)	102% (inactive)	107% (inactive)	108% (inactive) and 90.4% (inactive)	108% (inactive) and 103% (inactive)	144% (inactive)	112% (inactive) and 111% (inactive)	113% (inactive) and 144% (inactive)	103% (inactive) and 118% (inactive)	104% (inactive) and 107% (inactive)	106% (inactive) and 105% (inactive)	101% (inactive) and 106% (inactive)	104% (inactive) and 116% (inactive)	98.5% (inactive) and 101% (inactive)	–	112% (inactive) and 118% (inactive)	106% (inactive) and 108% (inactive)
O=C1CSC2=NCCN12	98.3% (inactive) and 49.5% (inactive)	101% (inactive) and 90.7% (inactive)	96.4% (inactive) and 107% (inactive)	116% (inactive) and 96.7% (inactive)	93.9% (inactive) and 94.2% (inactive)	105% (inactive) and 124% (inactive)	106% (inactive) and 101% (inactive)	102% (inactive) and 122% (inactive)	88.1% (inactive) and 92.9% (inactive)	94.9% (inactive) and 102% (inactive)	111% (inactive)	131% (inactive)	71.5% (inactive) and 70.6% (inactive)	92% (inactive) and 93.4% (inactive)	92.7% (inactive) and 81.6% (inactive)	–	96.9% (inactive) and 107% (inactive)	89.8% (inactive) and 123% (inactive)
CC(=O)NCC(=O)c1ccc([N+](=O)[O-])cc1	104% (inactive)	104% (inactive)	103% (inactive)	103% (inactive)	113% (inactive)	108% (inactive)	107% (inactive)	105% (inactive)	106% (inactive)	104% (inactive)	86.3% (inactive)	107% (inactive)	104% (inactive)	99.5% (inactive)	96.5% (inactive)	106% (inactive)	109% (inactive)	103% (inactive)
ClCCOCCOc1ccc(C2CCCCC2)cc1	98.5% (inactive)	110% (inactive)	97.1% (inactive)	95.4% (inactive)	97.7% (inactive)	102% (inactive)	117% (inactive)	103% (inactive)	101% (inactive)	115% (inactive)	96.7% (inactive)	95% (inactive)	99.5% (inactive)	110% (inactive)	102% (inactive)	–	106% (inactive)	110% (inactive)
Cc1ccc(=O)[nH]n1	98.9% (inactive) and 93% (inactive)	108% (inactive)	100% (inactive) and 102% (inactive)	115% (inactive) and 98.4% (inactive)	112% (inactive) and 122% (inactive)	111% (inactive) and 112% (inactive)	106% (inactive)	106% (inactive) and 107% (inactive)	105% (inactive) and 93.7% (inactive)	103% (inactive)	109% (inactive) and 95.4% (inactive)	112% (inactive) and 113% (inactive)	113% (inactive)	102% (inactive) and 103% (inactive)	101% (inactive) and 96.2% (inactive)	–	98.2% (inactive) and 107% (inactive)	103% (inactive) and 101% (inactive)
Nc1nc(N)c2[nH]cnc2n1	93% (inactive)	64.3% (inactive)	70.4% (inactive)	90.3% (inactive)	88.5% (inactive)	–	–	97.8% (inactive)	114% (inactive)	87.3% (inactive)	59.1% (inactive)	96.8% (inactive)	84.5% (inactive)	85.9% (inactive)	54.2% (inactive)	90.5% (inactive)	86% (inactive)	107% (inactive)
CC[C@H](CC[C@@H](C)[C@H]1CC[C@H]2[C@@H]3CC=C4C[C@@H](O)CC[C@]4(C)[C@H]3CC[C@]12C)C(C)C	109% (inactive) and 101% (inactive)	114% (inactive)	98.9% (inactive) and 105% (inactive)	45.2% (inactive) and 103% (inactive)	97.6% (inactive) and 114% (inactive)	94.8% (inactive) and 104% (inactive)	111% (inactive)	112% (inactive) and 108% (inactive)	96.5% (inactive) and 103% (inactive)	-46.1% (active) and 101% (inactive)	97.2% (inactive) and 105% (inactive)	100% (inactive)	97.4% (inactive) and 99.4% (inactive)	110% (inactive) and 104% (inactive)	107% (inactive) and 89.8% (inactive)	–	108% (inactive)	106% (inactive) and 98.6% (inactive)
O=[N+]([O-])c1cccc(SSc2cccc([N+](=O)[O-])c2)c1	81% (inactive)	–	100% (inactive)	104% (inactive)	105% (inactive)	97.8% (inactive)	109% (inactive)	127% (inactive)	121% (inactive)	116% (inactive)	76.9% (inactive)	101% (inactive)	102% (inactive)	109% (inactive)	93.7% (inactive)	–	108% (inactive)	107% (inactive)
Fc1ccc([I+]c2ccc(F)cc2)cc1	38.6% (inactive)	41.7% (inactive)	46.1% (inactive)	92.9% (inactive)	52.1% (inactive)	68.4% (inactive)	62.4% (inactive)	64.9% (inactive)	86.2% (inactive)	98.8% (inactive)	–	67% (inactive)	75% (inactive)	55.9% (inactive)	48.2% (inactive)	32.9% (inactive)	71.7% (inactive)	54.5% (inactive)
